In PubChem BioAssay (NCI):
Compounds without any hit were thinned out: in the full panel of roughly 79,000, 15% have a hit. A number with no mark means an inactive call. Active and inactive are the calls of the source. No stated cut-off is given here; in the data, active means growth inhibition above about 70%; inactive means the rest.

Experiments:
[1] = NCI Yeast Anticancer Drug Screen. Data for the wt1 strain (AID 149);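 further: 0% = growth of vehicle-treated wt1 cultures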; settings: S. cerevisiae wt1 strain (SPY 50644) growth inhibition, hits give high values
Summary of the method: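 Readout: yeast growth inhibition, normalised to vehicle controls, in the wt1 strain exposed to test compounds.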

[2] = NCI Yeast Anticancer Drug Screen. Data for the rad50EPP+ strain (AID 151);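 further: 0% = growth of vehicle-treated control cultures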; settings: S. cerevisiae rad50 mutant strain, hits give high values
Summary of the method: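 One strain with a rad50 alteration (rad50EPP+) was compound-treated, its growth then compared to that of vehicle controls.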

[3] = NCI Yeast Anticancer Drug Screen. Data for the mgt1 strain (AID 153); settings: S. cerevisiae mgt1 mutant growth inhibition, hits give high values
Summary of the method: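 After exposure of the mgt1 yeast mutant to compound, growth was measured and reported as inhibition compared with vehicle controls.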

[4] = NCI Yeast Anticancer Drug Screen. Data for the rad50 strain (AID 155);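 further: 0% = growth of vehicle-only cultures of the same strain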; settings: S. cerevisiae rad50 strain growth inhibition, hits give high values
Summary of the method: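 Compounds were tested on a yeast strain with an engineered DNA damage repair alteration; the reported value is growth inhibition normalised to vehicle treatment.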

[5] = NCI Yeast Anticancer Drug Screen. Data for the mec2-1 strain (AID 157); settings: S. cerevisiae mec2-1 strain, hits give high values
Summary of the method: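 Test agents were screened against the mec2-1 yeast strain, with defined DNA repair or cell cycle alteration. Growth was scored as inhibition against vehicle-only controls.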

[6] = NCI Yeast Anticancer Drug Screen. Data for the rad14 strain (AID 159);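 further: 0% = growth of vehicle-treated control cultures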; settings: S. cerevisiae rad14 strain growth inhibition, hits give high values
Summary of the method: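 Compound-treated yeast with a defined DNA-repair lesion; growth inhibition normalised to vehicle-treated cultures.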

[7] = NCI Yeast Anticancer Drug Screen. Data for the sgs1 mgt1 strain (AID 161);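 further: 0% = growth of cultures given vehicle only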; settings: S. cerevisiae sgs1 mgt1 strain, hits give high values
Summary of the method: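 Test agents were incubated with a DNA-repair-mutant yeast strain. Growth was then read and compared against vehicle-treated controls.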

[8] = NCI Yeast Anticancer Drug Screen. Data for the CLN2oe strain (AID 163);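 further: 0% = growth of vehicle-only control cultures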; settings: S. cerevisiae CLN2oe strain, hits give high values
Summary of the method: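 Here, growth inhibition in a cell-cycle-altered yeast strain after compound exposure was quantified against vehicle control growth.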

[9] = NCI Yeast Anticancer Drug Screen. Data for the cln2 rad14 strain (AID 165);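 further: 0% = growth equal to vehicle treated cultures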; settings: S. cerevisiae cln2 rad14 strain, hits give high values
Summary of the method: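 Growth of compound-exposed yeast (cln2 rad14 genotype) measured and expressed as inhibition relative to vehicle.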

[10] = NCI Yeast Anticancer Drug Screen. Data for the bub3 strain (AID 167); settings: S. cerevisiae bub3 mutant strain, hits give high values
Summary of the method: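 Growth of a checkpoint-deficient yeast mutant is measured after compound exposure. Values represent inhibition relative to vehicle.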

[11] = NCI Yeast Anticancer Drug Screen. Data for the wt2 strain (AID 169);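 further: 0% = growth of vehicle-treated yeast cultures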; settings: S. cerevisiae wt2 strain growth inhibition, hits give high values
Summary of the method: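 Genetically defined yeast strains from a DNA-repair/cell-cycle panel were used. Compound-exposed yeast growth was measured, and the inhibition was calculated relative to vehicle treatment.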

[12] = NCI Yeast Anticancer Drug Screen. Data for the mlh1 strain (AID 171);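 further: 0% = growth of vehicle-treated control cultures of the same strain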; settings: S. cerevisiae mlh1 strain growth inhibition, hits give high values
Summary of the method: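 Here the genetically defined yeast mutant is grown with each compound, and the extent to which its growth falls below that of vehicle-exposed cells is reported.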

[13] = NCI Yeast Anticancer Drug Screen. Data for the sgs1 strain (AID 173);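 further: 0% = growth of vehicle-only control cultures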; settings: S. cerevisiae sgs1 mutant, hits give high values
Summary of the method: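 Relative growth inhibition, referenced to vehicle, was determined in a yeast strain with a defined alteration affecting DNA damage repair or cell cycle control after compound exposure.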

[14] = NCI Yeast Anticancer Drug Screen. Data for the mlh1 rad18 strain (AID 175); settings: S. cerevisiae mlh1 rad18 strain growth inhibition, hits give high values
Summary of the method: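 In this whole-cell yeast screen, a strain with altered DNA damage repair is challenged with compound, and its growth is measured against matched vehicle-treated controls.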

[15] = NCI Yeast Anticancer Drug Screen. Data for the rad18 strain (AID 177); settings: S. cerevisiae rad18 mutant growth inhibition, hits give high values
Summary of the method: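 Screen uses a yeast strain with a defined lesion in DNA damage repair; compound effect is read as loss of growth compared to untreated vehicle cultures.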

[16] = at 5.0 µM (retest, dose inferred, filed as 0.5)
[17] = at 50.0 µM (retest, dose inferred, filed as 5.0)

## Nc1ccc(Cl)cc1C(=O)c1ccccc1
[1]; at 1.2 µM
  growth inhibition: -20%
[1]; at 3.7 µM
  growth inhibition: -10%
[1]; at 11.0 µM
  growth inhibition: -10%
[1]; at 33.0 µM
  growth inhibition: 39%
[1]; at 100.0 µM
  growth inhibition: 98% (active)
[2]; at 1.2 µM
  growth inhibition: -7%
[2]; at 3.7 µM
  growth inhibition: -2%
[2]; at 11.0 µM
  growth inhibition: 4%
[2]; at 33.0 µM
  growth inhibition: 44%
[2]; at 100.0 µM
  growth inhibition: 90% (active)
[3]; at 1.2 µM
  growth inhibition: -28%
[3]; at 3.7 µM
  growth inhibition: -42%
[3]; at 11.0 µM
  growth inhibition: -43%
[3]; at 33.0 µM
  growth inhibition: 3%
[3]; at 100.0 µM
  growth inhibition: 97% (active)
[4]; at 1.2 µM
  growth inhibition: -17%
[4]; at 3.7 µM
  growth inhibition: -19%
[4]; [16]
  growth inhibition: 48%
[4]; at 11.0 µM
  growth inhibition: -4%
[4]; at 33.0 µM
  growth inhibition: 57%
[4]; [17]
  growth inhibition: 82% (active)
[4]; at 50.0 µM
  growth inhibition: 91% (active)
[4]; at 100.0 µM
  growth inhibition: 97% (active)
[5]; at 1.2 µM
  growth inhibition: -38%
[5]; at 3.7 µM
  growth inhibition: -33%
[5]; [16]
  growth inhibition: 54%
[5]; at 11.0 µM
  growth inhibition: -18%
[5]; at 33.0 µM
  growth inhibition: 0%
[5]; [17]
  growth inhibition: 86% (active)
[5]; at 50.0 µM
  growth inhibition: 72.2% (active)
[5]; at 100.0 µM
  growth inhibition: 97% (active)
[6]; at 1.2 µM
  growth inhibition: -25%
[6]; at 3.7 µM
  growth inhibition: -23%
[6]; at 11.0 µM
  growth inhibition: -15%
[6]; at 33.0 µM
  growth inhibition: 46%
[6]; at 100.0 µM
  growth inhibition: 97% (active)
[7]; [16]
  growth inhibition: -19%
[7]; [17]
  growth inhibition: 98% (active)
[7]; at 50.0 µM
  growth inhibition: 90.7% (active)
[8]; at 1.2 µM
  growth inhibition: 5%
[8]; at 3.7 µM
  growth inhibition: -5%
[8]; at 11.0 µM
  growth inhibition: 5%
[8]; at 33.0 µM
  growth inhibition: 20%
[8]; at 100.0 µM
  growth inhibition: 97% (active)
[9]; [16]
  growth inhibition: 57%
[9]; [17]
  growth inhibition: 96% (active)
[9]; at 50.0 µM
  growth inhibition: 71.4% (active)
[10]; at 1.2 µM
  growth inhibition: -35%
[10]; at 3.7 µM
  growth inhibition: -40%
[10]; [16]
  growth inhibition: -6%
[10]; at 11.0 µM
  growth inhibition: -52%
[10]; at 33.0 µM
  growth inhibition: -23%
[10]; [17]
  growth inhibition: 96% (active)
[10]; at 50.0 µM
  growth inhibition: 88.1% (active)
[10]; at 100.0 µM
  growth inhibition: 96% (active)
[11]; at 1.2 µM
  growth inhibition: -2%
[11]; at 3.7 µM
  growth inhibition: -5%
[11]; at 11.0 µM
  growth inhibition: -6%
[11]; at 33.0 µM
  growth inhibition: 21%
[11]; at 100.0 µM
  growth inhibition: 97% (active)
[12]; at 1.2 µM
  growth inhibition: -23%
[12]; at 3.7 µM
  growth inhibition: -33%
[12]; at 11.0 µM
  growth inhibition: -31%
[12]; at 33.0 µM
  growth inhibition: 22%
[12]; at 100.0 µM
  growth inhibition: 97% (active)
[13]; at 1.2 µM
  growth inhibition: -7%
[13]; at 3.7 µM
  growth inhibition: 1%
[13]; at 11.0 µM
  growth inhibition: 7%
[13]; at 33.0 µM
  growth inhibition: 63%
[13]; at 100.0 µM
  growth inhibition: 98% (active)
[14]; [16]
  growth inhibition: 39%
[14]; [17]
  growth inhibition: 81% (active)
[14]; at 50.0 µM
  growth inhibition: 88.4% (active)
[15]; at 1.2 µM
  growth inhibition: -12%
[15]; at 3.7 µM
  growth inhibition: -12%
[15]; at 11.0 µM
  growth inhibition: -2%
[15]; at 33.0 µM
  growth inhibition: 69%
[15]; at 100.0 µM
  growth inhibition: 97% (active)

## OC1(c2ccccc2)CC2CCC(C1)N2CCCC(O)(c1ccccc1)c1ccccc1 (stereo unspecified)
[1]; at 1.2 µM
  growth inhibition: 1%
[1]; at 3.7 µM
  growth inhibition: 1%
[1]; at 11.0 µM
  growth inhibition: 2%
[1]; at 33.0 µM
  growth inhibition: 6%
[1]; at 100.0 µM
  growth inhibition: 24%
[2]; at 1.2 µM
  growth inhibition: -5%
[2]; at 3.7 µM
  growth inhibition: -3%
[2]; at 11.0 µM
  growth inhibition: 0%
[2]; at 33.0 µM
  growth inhibition: 2%
[2]; at 100.0 µM
  growth inhibition: 5%
[4]; at 1.2 µM
  growth inhibition: -6%
[4]; at 3.7 µM
  growth inhibition: -15%
[4]; [16]
  growth inhibition: -8%
[4]; at 11.0 µM
  growth inhibition: -13%
[4]; at 33.0 µM
  growth inhibition: 21%
[4]; [17]
  growth inhibition: 6%
[4]; at 50.0 µM
  growth inhibition: 33.2%
[4]; at 100.0 µM
  growth inhibition: 62%
[5]; at 1.2 µM
  growth inhibition: 0%
[5]; at 3.7 µM
  growth inhibition: 1%
[5]; [16]
  growth inhibition: -10%
[5]; at 11.0 µM
  growth inhibition: 4%
[5]; at 33.0 µM
  growth inhibition: 18%
[5]; [17]
  growth inhibition: 10%
[5]; at 50.0 µM
  growth inhibition: -2.2%
[5]; at 100.0 µM
  growth inhibition: 37%
[6]; at 1.2 µM
  growth inhibition: 4%
[6]; at 3.7 µM
  growth inhibition: 5%
[6]; at 11.0 µM
  growth inhibition: 15%
[6]; at 33.0 µM
  growth inhibition: 53%
[6]; at 100.0 µM
  growth inhibition: 96% (active)
[7]; [16]
  growth inhibition: -2%
[7]; [17]
  growth inhibition: 44%
[7]; at 50.0 µM
  growth inhibition: 71.8% (active)
[8]; at 1.2 µM
  growth inhibition: -4%
[8]; at 3.7 µM
  growth inhibition: -5%
[8]; at 11.0 µM
  growth inhibition: -2%
[8]; at 33.0 µM
  growth inhibition: 12%
[8]; at 100.0 µM
  growth inhibition: 49%
[9]; [16]
  growth inhibition: 1%
[9]; [17]
  growth inhibition: 52%
[9]; at 50.0 µM
  growth inhibition: 2.55%
[10]; at 1.2 µM
  growth inhibition: 0%
[10]; at 3.7 µM
  growth inhibition: 0%
[10]; [16]
  growth inhibition: 8%
[10]; at 11.0 µM
  growth inhibition: 5%
[10]; at 33.0 µM
  growth inhibition: 30%
[10]; [17]
  growth inhibition: 67%
[10]; at 50.0 µM
  growth inhibition: 53.7%
[10]; at 100.0 µM
  growth inhibition: 80% (active)
[11]; at 1.2 µM
  growth inhibition: -1%
[11]; at 3.7 µM
  growth inhibition: -1%
[11]; at 11.0 µM
  growth inhibition: 1%
[11]; at 33.0 µM
  growth inhibition: 17%
[11]; at 100.0 µM
  growth inhibition: 80% (active)
[12]; at 1.2 µM
  growth inhibition: 1%
[12]; at 3.7 µM
  growth inhibition: 1%
[12]; at 11.0 µM
  growth inhibition: 3%
[12]; at 33.0 µM
  growth inhibition: 23%
[12]; at 100.0 µM
  growth inhibition: 80% (active)
[13]; at 1.2 µM
  growth inhibition: 1%
[13]; at 3.7 µM
  growth inhibition: 3%
[13]; at 11.0 µM
  growth inhibition: 3%
[13]; at 33.0 µM
  growth inhibition: 38%
[13]; at 100.0 µM
  growth inhibition: 89% (active)
[14]; [16]
  growth inhibition: -7%
[14]; [17]
  growth inhibition: 26%
[14]; at 50.0 µM
  growth inhibition: 53.5%
[15]; at 1.2 µM
  growth inhibition: 0%
[15]; at 3.7 µM
  growth inhibition: -1%
[15]; at 11.0 µM
  growth inhibition: 4%
[15]; at 33.0 µM
  growth inhibition: 28%
[15]; at 100.0 µM
  growth inhibition: 57%
